Data reported in PubChem BioAssay AID620 (Sanford-Burnham Center for Chemical Genomics, 2007).
About 360 (0.41%) of roughly 87,000 compounds were called active. For the sample, actives were picked, then their nearest neighbours and some compounds at random. Unmarked numbers belong to inactive results. No stated cut-off is given here; in the data, active means cytotoxicity above about 50%; inactive means the rest.

assay: cytotoxicity in HT1080 fibrosarcoma cells, cell-based, fluorescence readout (AID 620); conditions: HT1080 viability, at 10 µM, active compounds read high;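 further: cells exposed to compound overnight then 4 h with Alamar Blue; 0% = vehicle DMSO and 100% = killing control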

SMILES	cytotoxicity
COc1ccccc1C(=O)N1CCN(c2cccc(C(F)(F)F)c2)CC1	58.7% (active)
COc1ccc(NC(=O)c2ccco2)c(NC(=O)Cc2cccs2)c1	-0.8%
COc1ccccc1NC(=O)N1CCC(c2nc3cc(C)c(C)cc3[nH]2)CC1	72.8% (active)
CCCCCCC(C)n1[nH]c(=O)c2c(C)cc(=O)[nH]c21 (configuration not stated)	-5%
Cn1c(=O)c2c(nc(NCc3ccccc3)n2Cc2ccc(F)cc2)n(C)c1=O	-1.5%
CCn1ncc(C2=NOC(C(=O)NCCc3ccccc3)C2)c1C (configuration not stated)	4.4%
CCOC(=O)c1[nH]c(C)c(C(=O)Nc2ccc(C)cc2C)c1C	52.7% (active)
c1ccc2[nH]c(CSc3nc4ccccc4s3)nc2c1	-3.3%
COc1ccc(Nc2nc(C)cc(C)c2C(N)=O)cc1	3.9%
CCOC(=O)CNc1c(-c2ccccc2)nc2ccc(Cl)cn12	24.2%
Cc1cc(C)n(-c2c(F)c(F)c(CO)c(F)c2F)n1	-14.3%
COc1ccc(NC(=O)c2ccc(-n3nc(C)cc3C)cc2)cc1OC	-17.7%
COc1ccc(C(=O)c2ccc(OC)c3cccc(O)c23)cc1OC	-5.2%
CSC1CCCCC1(O)CSc1nc2ccccc2o1 (configuration not stated)	-0.9%
Cc1ccc2[nH]c(=O)c(-c3nc4ccccn4c3NCc3ccco3)cc2c1	-4.4%
O=C(CSc1nnc(COc2ccc(Cl)cc2)o1)N1CCN(c2ccccc2)CC1	1.3%
COc1ccccc1N1CCN(C(=O)c2ccc(Cl)c(S(=O)(=O)NCc3ccco3)c2)CC1	56.3% (active)
COc1cc(C2C(C#N)=C(N)Oc3cc(C)oc(=O)c32)cc2c1OCO2 (configuration not stated)	-1.5%
COc1cc(-c2nnc3n2N=C(c2ccccc2)CS3)cc(OC)c1OC	66.9% (active)
CCn1c(SCC(=O)Nc2ccc3c(c2)OCO3)nnc1-c1cnccn1	102% (active)
CCc1cn([C@H]2C[C@H](O)[C@@H](CO)O2)c(=O)[nH]c1=O	-0.3%
CCN1C(=O)/C(=C\N2CCCCCC2)SC1=S	-5.6%
CC1=CC(C)(C)N(C(=O)CSc2nccn2C)c2cc(C)ccc21	-6.8%
Cc1nnc2sc(-c3cc4ccccc4o3)nn12	0.8%
COc1cccc(Oc2cn[nH]c2-c2ccc(O)cc2O)c1	55.2% (active)
O=C(NCC(c1cccnc1)N1CCN(c2ccccc2F)CC1)c1ccccc1 (configuration not stated)	-1.1%

SMILES	cytotoxicity
CCOC(=O)c1cccc(NC(=O)CSc2nnc(-c3cccnc3)n2CC)c1	12.7%
CC(=O)OC(C(=O)NC1CCCCC1)c1ccc(C#N)cc1 (configuration not stated)	-3.2%
COc1cc(CNc2ccc3c(c2)CCC3)cc(OC)c1O	-2.4%
COc1cc2c(cc1OC)C(c1cccc(OC)c1OC)CC(=O)N2 (configuration not stated)	-0.5%
COc1cc(NC(=O)c2cccs2)c(C(=O)OCC(=O)NCc2ccccc2)cc1OC	9.6%
N#CC1=C(N)Oc2c(ccc3ccccc23)C1c1cccs1 (configuration not stated)	65.3% (active)
COc1cccc(C2=NOC(C(=O)NCc3ccc(F)cc3)C2)c1 (configuration not stated)	-1.1%
CCOc1c(OC)cccc1C1CC(=O)Nc2cc(OC)c(OC)cc21 (configuration not stated)	-2.2%
CCOc1ccc(Nc2cc(C)nc(N3CCOCC3)n2)cc1	-0.6%
CS(=O)(=O)N1CCN(c2ccccc2NC(=O)c2ccc(-c3ccc(Cl)cc3Cl)o2)CC1	6%
CCOc1ccc(OCc2ccc(C(=O)Nc3cccnc3)o2)cc1	-3.1%
CCCc1nc2sc3ccccc3c(=O)c2c(=O)n1Cc1ccco1	21%
Cc1c(C(=O)OCC2CCCO2)[nH]c2c1C(=O)CC(c1ccco1)C2 (configuration not stated)	52.9% (active)
CN(C)c1ccc(-c2nn3c(-c4ccccc4Cl)nnc3s2)cc1	57.2% (active)
COCCCNC(=O)CCCC(=O)NCCCOC	-2.4%
CCOc1ccc(NC(=O)Cn2nnc(C(=O)NCc3ccco3)c2N)cc1	11.4%
CCOc1cc(/C=N/n2cnnc2)ccc1O	-5%
CCN(CC)c1ccc(-c2nn3c(-c4cccnc4)nnc3s2)cc1	2.9%
CCOc1ccccc1NC(=O)CSc1nnnn1-c1ccccc1	7.2%
O=C(C1CC1)N1CCCN(C(=O)C2CC2)CC1	1.3%
Cc1c(C(=O)Nc2ccc(-n3cnnn3)cc2)oc2ccccc12	26.2%
COC(=O)CN(Cc1ccco1)S(=O)(=O)c1ccccc1	1.2%
Cc1ccc(-c2noc(CCCN3C(=O)c4ccccc4C3=O)n2)cc1	-3.5%
FC(F)(F)c1ccc(N2CCN(c3ncnc4c3nnn4Cc3ccccc3Cl)CC2)cc1	-17.6%
CCOC(=O)c1ccccc1NS(=O)(=O)c1ccc(C)cc1	6.9%
O=C(NCc1ccco1)C1CCC(CNS(=O)(=O)c2cccc3cccnc23)CC1 (configuration not stated)	-8.6%

SMILES	cytotoxicity
Cc1ccccc1NS(=O)(=O)c1ccc(F)cc1	6.2%
Cc1c(C(=O)OC2CCCCC2)[nH]c2c1C(=O)CC(C)(C)C2	-1.3%
CC(C)(C)C(=O)Nc1sc2c(c1C#N)CCCCC2	5.8%
O=C(Nc1cc(C(F)(F)F)ccc1N1CCOCC1)c1ccc[n+]([O-])c1	8.9%
CN(CC(=O)NC1CCCCCCC1)S(=O)(=O)c1cccc2cccnc12	-11.8%
CCOC(=O)CSC1=C(C#N)C(c2ccc(Cl)cc2)CC(=O)N1 (configuration not stated)	2.7%
Cc1ccc(SC(C)C(=O)Nc2ccncc2)cc1 (configuration not stated)	-1.4%
O=C(Nc1ccccc1N1CCCCC1)c1ncoc1-c1ccc(F)cc1	-6.7%
COC(=O)c1cc2ccsc2n1CC(=O)N(C)c1ccccc1	-3.5%
COc1ccc(C2=Nn3c(nnc3-c3ccncc3)SC2)cc1	-6.8%
COc1ccc(-c2nc3ccccc3s2)cc1O	-4%
C[C@@H](NC(=O)c1coc(=O)c(Br)c1)c1ccccc1	2.9%
CCOC(=O)c1ccc2ncc(C(=O)OCC)c(NCc3ccco3)c2c1	1.9%
CCCCN(C(=O)CNC(=O)c1ccco1)C(C(=O)NC1CCCCC1)c1ccc(OC)cc1OC (configuration not stated)	-14.5%
Cc1cc(C)n(-c2nc3c(c(=O)[nH]c(=O)n3C)n2CCc2ccccc2)n1	15.7%
Cn1c(=NC(=O)CCl)sc2ccccc21	98.2% (active)
Cc1[nH]c(=O)[nH]c(=O)c1S(=O)(=O)N1c2ccc(F)cc2CCC1C (configuration not stated)	-0.4%
CCn1cnc2scc(-c3ccccc3)c2c1=O	6%
COC(=O)Nc1nc2ccc(Sc3ccccc3)cc2[nH]1	62.2% (active)
CCOC(=O)c1ccc(NC(=O)C(CC)(CC)C(=O)OCC)cc1	-4.9%
C/C=C(\CS(=O)(=O)c1ccccc1)S(=O)(=O)c1ccccc1	-9.9%
CC1(C)CC(=O)C2=C(C1)OC1=C(C(=O)CC(C)(C)C1)C2c1ccc(O)cc1O	63.3% (active)
O=C(CN1CCN(c2ccccn2)CC1)N1c2ccccc2Sc2ccc(C(F)(F)F)cc21	6.6%
CCOC(=O)c1c(NC(=O)CSc2nnc(-c3ccccc3C)n2C)sc(C(C)=O)c1C	-23.9%
COc1cc2c(C(=O)N3CCN(c4cccc(Cl)c4)CC3)cn(C)c(=O)c2cc1OC	20.5%
CCOc1ccc2nc(NCCO)[nH]c2c1	-12%

SMILES	cytotoxicity
Cc1cccc(OCCn2c(NC(=O)c3ccco3)nc3ccccc32)c1	5.5%
CCn1c(=O)n(CC)c2cc(S(=O)(=O)N3CCc4ccccc43)ccc21	71.3% (active)
O=C(c1ccco1)N1CCN(C(=O)N2c3ccccc3Sc3ccccc32)CC1	60.9% (active)
COc1ccc(CC2C(=O)OC(C)(C)OC2=O)cc1	-9.2%
COc1ccc2nc(-c3ccccc3)[nH]c2c1	28.2%
Cc1nc2ccc(NC(=O)c3ccc(Cl)c(NC(=O)c4cccs4)c3)cc2s1	3.4%
COC(=O)C1=C(COc2ccccc2)NC(=O)NC1c1ccc2ccccc2c1 (configuration not stated)	-5.7%
O=C1CC(c2cccs2)c2cc3c(cc2N1)OCO3 (configuration not stated)	13.7%
COc1cccc(-c2nnc(SCC(N)=O)n2-c2ccc(Cl)cc2)c1	-0.4%
COc1ccc(C(=O)/C=C(\N)C(F)(F)F)c(O)c1	-3.6%
CCOc1ccc(NC(=O)N2CCC(NC(=O)c3ccco3)CC2)cc1	4.5%
COCc1[nH]nc2c1C(c1ccccc1Cl)C(C#N)=C(N)O2 (configuration not stated)	-4.4%
O=C(CN1CCc2ccccc2C1)Nc1ccccc1N1CCCCCC1	-18.8%
CCOc1ccccc1C(=O)N1CCOCC1	-16.5%
CS(=O)(=O)N(CC(=O)N1CCN(c2ccccc2)CC1)C1CCCCC1	-5.1%
COc1ccc2nc(NC(=O)c3cc(C)oc3C)sc2c1	-5.9%
Cn1c(SCC(=O)N2CCCc3ccccc32)nnc1-c1c[nH]c2ccccc12	2.9%
COc1cc(C2C3=C(Nc4ncnn42)c2ccccc2CC3)cc(OC)c1OC (configuration not stated)	63.8% (active)
Cc1ccc(-c2noc(CCC(=O)NCc3ccco3)n2)cc1	64% (active)
COc1ccccc1N(C(=O)c1snc(C(N)=O)c1N)C(C(=O)NC1CCCC1)c1ccco1 (configuration not stated)	-5.3%
COc1ccc(CS(=O)(=O)/C(Cl)=C(/Cl)C(=O)Nc2ccc(OC)nc2)cc1	63.1% (active)
COc1ccc2[nH]cc(C(=O)N3CCCCC3)c(=O)c2c1	-0.4%
COc1ccc(-n2nnnc2S(=O)(=O)CC(=O)N2CCCCC2)cc1	54.3% (active)
Cc1cccc(NS(=O)(=O)c2cc(C(=O)N3CCN(C)CC3)ccc2C)c1	-3.1%
